Screen size: about 310,000 compounds; about 14,000 (4.5%) showed an effect of 50% or more. The effect is printed as a negative number. The full list was thinned out, with strong results kept by preference.
target: human ether-à-go-go-related gene (hERG) potassium channel (human, UniProt Q12809); assay: primary screen, population patch clamp on CHO cells stably expressing hERG; higher = less effect of the substance
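Further: peak tail current of the secondary pulse compared with the same well before compound.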

human ether-à-go-go-related gene (hERG) potassium channel, sequence (Q12809 whole entry, looked up): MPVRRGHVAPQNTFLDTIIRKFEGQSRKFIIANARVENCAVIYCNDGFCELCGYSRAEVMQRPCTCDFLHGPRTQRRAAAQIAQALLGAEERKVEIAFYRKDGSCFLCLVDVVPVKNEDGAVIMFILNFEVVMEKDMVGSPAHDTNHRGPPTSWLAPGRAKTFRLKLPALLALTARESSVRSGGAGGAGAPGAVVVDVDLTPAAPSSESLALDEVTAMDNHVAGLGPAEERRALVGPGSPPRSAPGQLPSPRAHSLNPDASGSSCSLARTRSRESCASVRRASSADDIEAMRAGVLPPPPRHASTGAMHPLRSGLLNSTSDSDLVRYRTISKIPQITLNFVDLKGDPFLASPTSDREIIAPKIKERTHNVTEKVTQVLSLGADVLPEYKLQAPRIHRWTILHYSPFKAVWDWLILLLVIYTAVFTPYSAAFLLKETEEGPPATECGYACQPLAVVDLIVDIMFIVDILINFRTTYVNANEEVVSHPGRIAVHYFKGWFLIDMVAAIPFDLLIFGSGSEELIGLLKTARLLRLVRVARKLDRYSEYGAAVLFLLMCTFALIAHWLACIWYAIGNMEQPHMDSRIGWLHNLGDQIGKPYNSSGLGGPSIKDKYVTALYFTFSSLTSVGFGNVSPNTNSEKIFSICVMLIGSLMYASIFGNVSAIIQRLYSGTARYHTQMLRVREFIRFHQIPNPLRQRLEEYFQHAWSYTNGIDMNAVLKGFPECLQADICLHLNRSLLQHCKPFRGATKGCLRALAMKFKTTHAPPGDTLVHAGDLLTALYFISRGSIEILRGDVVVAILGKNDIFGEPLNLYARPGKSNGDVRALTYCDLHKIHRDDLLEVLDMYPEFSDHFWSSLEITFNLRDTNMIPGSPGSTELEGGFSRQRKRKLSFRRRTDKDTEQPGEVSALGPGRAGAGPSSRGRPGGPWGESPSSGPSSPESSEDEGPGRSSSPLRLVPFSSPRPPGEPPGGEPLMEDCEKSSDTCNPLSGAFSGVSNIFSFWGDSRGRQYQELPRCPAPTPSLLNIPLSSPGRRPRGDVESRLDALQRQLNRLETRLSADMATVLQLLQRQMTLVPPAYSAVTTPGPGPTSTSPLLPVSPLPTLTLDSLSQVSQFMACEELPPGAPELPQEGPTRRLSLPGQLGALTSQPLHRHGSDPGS

Compared with `CN1CCN(C(CNS(=O)(=O)c2ccc(F)cc2)c2cccnc2)CC1` (centres unmarked), `CN1CCN(C(CNS(=O)(=O)c2ccc(Cl)cc2)c2cccnc2)CC1` (centres unmarked) is lower in “hERG current change (%, negative = inhibition) at 10uM” value: -7.43% for the first, -55.6% for the second.

Going from `CCN1CCN(C(CNS(=O)(=O)c2ccccc2)c2ccccc2)CC1` (centres unmarked) to `CCN1CCN(C(CNS(=O)(=O)c2ccc(Cl)cc2)c2ccccc2)CC1` (centres unmarked), the “hERG current change (%, negative = inhibition) at 10uM” value falls from -34.8% to -69.5%.

Compared with `CCN1CCN(C(CNS(=O)(=O)c2ccc(C)cc2)c2cccnc2)CC1` (centres unmarked), `CCN1CCN(C(CNS(=O)(=O)c2ccc(Br)cc2)c2cccnc2)CC1` (centres unmarked) is lower in “hERG current change (%, negative = inhibition) at 10uM” value: -35.9% for the first, -65.8% for the second.

Going from `N#CCCN1CCN(C(CNS(=O)(=O)c2ccc(Cl)cc2)c2ccccc2)CC1` (centres unmarked) to `CCN1CCN(C(CNS(=O)(=O)c2ccc(Cl)cc2)c2cccnc2)CC1` (centres unmarked), the “hERG current change (%, negative = inhibition) at 10uM” value falls from -34.2% to -74.2%.

Compared with `CN(C)C(CNS(=O)(=O)c1ccc(Cl)cc1)c1cccnc1` (centres unmarked), `CN(C)C(CNS(=O)(=O)c1ccc(Br)cc1)c1cccnc1` (centres unmarked) is lower in “hERG current change (%, negative = inhibition) at 10uM” value: 18.2% for the first, -11.3% for the second.

First: N#Cc1ccc(Oc2cc(C(F)(F)F)nc(-c3ccccn3)n2)cc1
Second: Cc1cc(C(=O)Nc2ccc(F)cc2)c2ccccc2n1
The “hERG current change (%, negative = inhibition) at 10uM” value of the first is higher: 5.26% for the first, -0.679% for the second.

Compared with `Cc1cccc(Nc2ncnc3onc(-c4ccc(F)cc4)c23)c1C`, `Cc1ccc(NC(=O)Cn2c(-c3ccc(F)cc3)cnc2SCC(=O)Nc2c(C)cccc2C)cc1` is higher in “hERG current change (%, negative = inhibition) at 10uM” value: -4.56% for the first, 16% for the second.

Going from `Oc1ccccc1CNc1nccs1` to `O=C(O)CCCC(=O)NCc1ccccn1`, the “hERG current change (%, negative = inhibition) at 10uM” value falls from 21.3% to 11.1%.

Going from `COc1ccc(OC(C)C(=O)Nc2ccccc2F)cc1` (centres unmarked) to `COc1ccccc1N1CCN(Cc2ccc(C(=O)O)cc2)CC1`, the “hERG current change (%, negative = inhibition) at 10uM” value rises from 13.1% to 14.4%.

Going from `CN(C)CCn1cnc2c1c(=O)[nH]c(=O)n2Cc1ccccc1.Cl` to `Cc1ccccc1CN1CCN(Cc2ccccc2)CC1.O=C(O)C(=O)O`, the “hERG current change (%, negative = inhibition) at 10uM” value falls from 27.6% to -7.72%.

Going from `C/C(CC(=O)Nc1ccc2c(c1)OCCO2)=N\NC(=O)c1ccc([N+](=O)[O-])cc1Cl` to `C/C(=N\NC(=O)c1ccc(Cl)c(Cl)c1)c1cccc(NC(=O)C(C)C)c1`, the “hERG current change (%, negative = inhibition) at 10uM” value rises from -5.37% to 1.91%.

Compared with `CC(C)Sc1ccc([N+](=O)[O-])cc1C(=O)Nc1ccncc1`, `O=C(N/N=C/c1cccnc1)c1ccc(NC(=O)c2ccc(F)cc2)cc1` is higher in “hERG current change (%, negative = inhibition) at 10uM” value: -11.7% for the first, 8.2% for the second.

Compared with `CCCCCn1cnc2c(sc3nc4c(cc32)CSC(C)(C)C4)c1=O`, `Nc1c(Cl)cc(-c2cn(CCC(=O)O)c(-c3ccc(Cl)nc3)n2)cc1Cl` is higher in “hERG current change (%, negative = inhibition) at 10uM” value: -14.5% for the first, 20.4% for the second.

First: CCOC(=O)C1(CC2CCCCO2)CCN(Cc2nc3ccccc3nc2C)CC1 (centres unmarked)
Second: CCOC(=O)C1(CC2CCCCO2)CCN(Cc2nc(-c3cccs3)oc2C)CC1 (centres unmarked)
The “hERG current change (%, negative = inhibition) at 10uM” value of the first is higher: -21.2% for the first, -67.6% for the second.

First: CCOC(=O)C1(CCOC)CCN(Cc2nc(-c3cccs3)oc2C)CC1
Second: CCOC(=O)C1(CC2CC2)CCN(Cc2ccc(OC)cc2F)CC1
The “hERG current change (%, negative = inhibition) at 10uM” value of the first is higher: -30.8% for the first, -73.5% for the second.

First: CCOC(=O)C1(CC2CCCCO2)CCN(Cc2nccn2-c2ccc(OC)cc2)CC1 (centres unmarked)
Second: CCOC(=O)C1(CC2CCCCO2)CCN(Cc2ccc(OC)cc2F)CC1 (centres unmarked)
The “hERG current change (%, negative = inhibition) at 10uM” value of the first is higher: -5.78% for the first, -54.8% for the second.

Compared with `CCOC(=O)C1(CC2CCCCO2)CCN(S(=O)(=O)c2cc(C)cs2)CC1` (centres unmarked), `CCOC(=O)C1(CC2CCCCO2)CCN(S(=O)(=O)c2ccc(C)s2)CC1` (centres unmarked) is higher in “hERG current change (%, negative = inhibition) at 10uM” value: -59% for the first, 9.12% for the second.

Going from `CCOC(=O)C1(CC2CCCCO2)CCN(S(=O)(=O)c2ccc(OC)cc2)CC1` (centres unmarked) to `CCOC(=O)C1(CC2CCCCO2)CCN(S(=O)(=O)c2ccccc2)CC1` (centres unmarked), the “hERG current change (%, negative = inhibition) at 10uM” value rises from -38.3% to 9.64%.

Going from `CCOC(=O)C1CCN(Cc2ccc(F)cc2F)CC1` to `CCOc1cc(CN2CCCCC2)ccc1OC`, the “hERG current change (%, negative = inhibition) at 10uM” value falls from 6.65% to -8.28%.

Compared with `CCOC(=O)C1(CC2CC2)CCN(Cc2cnc(-c3ccc(OC)cc3)nc2)CC1`, `CCOc1cc(CN2CCN(c3ncccn3)CC2)ccc1OC` is higher in “hERG current change (%, negative = inhibition) at 10uM” value: -21.9% for the first, -4.8% for the second.

Compared with `O=C(O)c1ccc(C(=O)O)c(C(=O)c2ccc(NC(=O)c3ccccc3)cc2)c1`, `O=C(NNC(=S)NC(=O)c1cccs1)c1ccc(NC(=O)c2ccccc2)cc1` is higher in “hERG current change (%, negative = inhibition) at 10uM” value: 8.99% for the first, 13.7% for the second.

First: O=C1C2C3C=CC(C3)C2C(=O)N1c1ccc(N2CCN(c3ccccn3)CC2)c([N+](=O)[O-])c1 (centres unmarked)
Second: Cc1ccccc1N1CCN(Cc2cccc(C(=O)O)c2)CC1.Cl
The “hERG current change (%, negative = inhibition) at 10uM” value of the first is lower: -18.6% for the first, 1.27% for the second.

Compared with `O=C(NCC1OCCCN1S(=O)(=O)c1ccc(F)cc1)C(=O)NC1CCCC1` (centres unmarked), `O=C(CSc1ccccc1C(=O)O)NC1CCCCCCC1` is higher in “hERG current change (%, negative = inhibition) at 10uM” value: -15.8% for the first, 17.6% for the second.

First: CCOc1ccccc1N1CCN(Cc2ccc(OC)c(OC)c2)CC1
Second: COc1ccc(CN2CCN(c3ccccc3OC)CC2)cc1OC.O=C(O)C(=O)O
The “hERG current change (%, negative = inhibition) at 10uM” value of the first is lower: -69.2% for the first, -57.9% for the second.

First: COc1ccccc1N1CCN(Cc2ccco2)CC1.O=C(O)C(=O)O
Second: COc1ccccc1N1CCN(Cc2ccc(SC)cc2)CC1.O=C(O)C(=O)O
The “hERG current change (%, negative = inhibition) at 10uM” value of the first is higher: -26.4% for the first, -72.9% for the second.

Compared with `CSc1ccc(CN2CCN(c3ccccc3C)CC2)cc1.O=C(O)C(=O)O`, `COc1ccc(CN2CCN(Cc3ccco3)CC2)cc1OC.O=C(O)C(=O)O` is higher in “hERG current change (%, negative = inhibition) at 10uM” value: -54.5% for the first, 1.22% for the second.

First: COc1ccc(CN2CCN(C(=O)c3cccc(OC)c3OC)CC2)cc1OC.O=C(O)C(=O)O
Second: Cn1c2c(c(=O)n1-c1ccccc1)CSCC2
The “hERG current change (%, negative = inhibition) at 10uM” value of the first is lower: 5.63% for the first, 16.5% for the second.

Going from `Cc1ccccc1CN1CCCOCCS1(=O)=O` to `Cl.O=C(O)c1ccc2nc(CO)[nH]c2c1`, the “hERG current change (%, negative = inhibition) at 10uM” value rises from -0.4% to 11.2%.

Source: article PMC4336329 (PLoS ONE, 2015)
